Entries with a potency or affinity are not part of this list. Inconclusive results are not listed. Active and inactive are the calls of the source. Unless noted, the rule behind the calls is not given here.
How the values were obtained:
[1] = cytotoxicity in PAX8-dependent RMG-1 cells, dose response, cell-based, cherry-pick (AID 687029;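 active = signal drop whose fitted half-maximal concentration is at most twice the top valid dose, in every test run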;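 note: cells exposed to compound for 96 hours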)
[2] = inhibitors of CMV-promoter luciferase reporter, dose response, counter-screen for Pax8 inhibitor project, cell-based, HEK293, luminescence, dry powder (AID 743020;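 active = signal-lowering compounds whose fitted half-maximal concentration is at or below twice the top tested dose in every run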;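 note: HEK293 cells stably expressing the CMV luciferase reporter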)
[3] = non-specific cell cytotoxicity, dose response, cytotoxicity control for PAX8 inhibitor project, plate reader, dry powder samples (AID 743021)
[4] = IGROV1 ovarian cancer cell cytotoxicity, dose response, PAX8 inhibitor project, plate reader, dry powder samples (AID 743043);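 note: more negative means fewer viable cells or more cytotoxicity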
[5] = NIH:OVCAR-3 ovarian cancer cell cytotoxicity, dose response, PAX8 inhibitor project, plate reader, dry powder samples (AID 743044); conditions: max activity: at 35 µM, hits give low values unless noted
[6] = IOSE-T80 ovarian epithelial cell cytotoxicity, dose response, cytotoxicity control for PAX8 inhibitor project, plate reader, dry powder samples (AID 743045);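 note: 0% = neutral control median and -100% = positive control median; more negative values mean more cell killing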
[7] = A2780 ovarian cancer cell cytotoxicity, dose response, cytotoxicity control, plate reader, dry powder samples (AID 743046);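 note: 0% = neutral control wells and -100% = cytotoxic reference compound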
[8] = cytotoxicity in OVCAR8 ovarian cancer cells, dose response, PAX8 project, cell-based, plate reader, dry powder samples (AID 743197)

Measured: max activity

C=C1CC(COc2ccc3c(C)c(Cl)c(=O)oc3c2)(c2ccccc2)OC1=O (centres undefined)
inactive: [1] | [2] | [3]

CSc1nc(-c2ccccc2)nc(C(Cl)Cl)n1
inactive: [1] | [2] | [3]

COc1cccc2c1C(=O)c1c(O)c3c(c(O)c1C2=O)C[C@](O)(C(C)=O)C[C@H]3O[C@@H]1C[C@@H](N)[C@@H](O)[C@@H](C)O1
inactive: [1] | [2] | [3]

N#Cc1nc(NCC(F)F)nc(Nc2cc(F)cc(F)c2)n1
inactive: [1] | [2] | [3]

CC(C)=CCNc1ncnc2c1c(C#N)cn2C1OC(CO)C(O)C1O (centres undefined)
inactive: [1] | [2] | [3]

CCN(CC)S(=O)(=O)c1cc(OC)ccc1N=Nc1ccc(O)c2ncccc12
inactive: [1] | [2] | [3]

Cc1cccc(CS(=O)(=O)c2ncc(Cl)c(C(=O)Nc3ccc(F)cc3)n2)c1
inactive: [1] | [2] | [3]

COc1ccc(OC)c2sc(N(CCCN(C)C)C(=O)CCS(=O)(=O)c3ccccc3)nc12
inactive: [1] | [2] | [3]

COc1cc2c(c(OC)c1OC)-c1ccc(OC)c(=O)cc1C(NC(C)=O)CC2 (centres undefined)
inactive: [1] | [2] | [3]

O=C(NC(Nc1nc2ccc([N+](=O)[O-])cc2s1)(C(F)(F)F)C(F)(F)F)c1cccnc1
inactive: [1] | [2] | [3]

O=c1cc(C(Cl)(Cl)Cl)oc2c1ccc1ccccc12
inactive: [1] | [2] | [3]

O=S(=O)(Nc1cc(Sc2ncn[nH]2)c(O)c2ccccc12)c1ccccc1
inactive: [1] | [2] | [3]

COc1cc(NC(=O)c2ccc([N+](=O)[O-])o2)ccc1NC(=O)c1ccco1
inactive: [1] | [2] | [3]

C=CC[C@@H](CC(=O)N[C@H](CO)Cc1ccccc1)C(=O)N[C@H](COC(=O)[C@@H](CC=C)Cc1ccc(F)cc1)Cc1c[nH]c2ccccc12
inactive: [1] | [2] | [3]

Oc1ccc(C[C@H]2CNC(=S)N2CC2CCCN2C[C@H](Cc2ccc(O)cc2)N2C[C@H](Cc3ccc(O)cc3)N(CC3CCCCC3)C2=S)cc1 (some centres undefined)
inactive: [1] | [2] | [3]

COc1ccc(/C=C2\CN(Cc3ccccc3)C/C(=C\c3ccc(OC)c(O)c3)C2=O)cc1O
inactive: [1] | [2] | [3]

C[n+]1c2n(c3ccccc31)N=C(c1cc(C(C)(C)C)c(O)c(C(C)(C)C)c1)CS2
inactive: [1] | [2] | [3]

CCOc1ccc(C(=O)C(CN2CCOCC2)c2ccccc2)cc1 (centres undefined)
inactive: [1] | [2] | [3]

COc1ccc(S(=O)(=O)N(C)C[C@H]2Oc3ccc(NC(=O)Nc4ccc(C(F)(F)F)cc4)cc3C(=O)N([C@H](C)CO)C[C@@H]2C)cc1
inactive: [1] | [2] | [3]

O=C(N/N=C/c1c[nH]c2ccccc12)c1[nH]c2ccc(Br)cc2c1-c1ccccc1
inactive: [1] | [2] | [3]

C=C1C(=O)[C@@]23[C@H](O)C[C@@H]4C(C)(C)CC[C@H](O)[C@]4(C)[C@@H]2C[C@H](O)[C@@H]1[C@H]3O
inactive: [1] | [2] | [3]

COC(=O)[C@@]12C[C@@H](CC(=O)N3CCN(C(=O)c4ccco4)CC3)C(=O)N(Cc3ccccc3)C1=CCC(C)(C)C2
inactive: [1] | [2] | [3]

Cc1ccc2nc(NNC(=O)c3ccc(S(=O)(=O)N4CCc5ccccc5C4)cc3)sc2c1
inactive: [1] | [2] | [3]

CC(=O)Nc1ccc(NC(=O)c2nc(S(=O)(=O)Cc3ccccc3)ncc2Cl)cc1
inactive: [1] | [2] | [3]

CCOc1ccc2c(c1)C(C)=CC(C)(C)N2S(=O)(=O)c1ccc(NC(C)=O)cc1
inactive: [1] | [2] | [3]

CCCCn1c(=O)[nH]c(=O)c2c1nc(Cn1ncc(Cl)c(Cl)c1=O)n2CCC
inactive: [1] | [2] | [3]

Cn1nnnc1Sc1ncnc2scc(-c3ccc([N+](=O)[O-])cc3)c12
inactive: [1] | [2] | [3]

CCN(CC)c1ccc2c(cc1=O)[C@@H](NC)CCc1cc(OC)c(OC)c(OC)c1-2
inactive: [1] | [2] | [3]

CN1CC(=O)N2C(c3ccc(Cl)cc3)c3[nH]c4ccccc4c3C[C@H]2C1=O (some centres undefined)
inactive: [1] | [2] | [3]

CCCCCCCn1c2c(c(=N)c3c1CCC3)CCCC2
inactive: [1] | [2] | [3]

CCCCCc1c(-c2ccccc2OC)ncn1CCc1ccccc1OC
inactive: [1] | [2] | [3]

CCCCCc1cc(=O)oc2c(C(CCN3CCCCC3)c3ccc4c(c3)OCO4)c(OC)cc(OC)c12 (centres undefined)
inactive: [1] | [2] | [3]

O=C(Cn1ncc(Cl)c(Cl)c1=O)Nc1ccc2c(c1)OCO2
inactive: [1] | [2] | [3]

CCC(=O)N1CCN(c2ccc(NC(=O)c3ccc([N+](=O)[O-])o3)cc2)CC1
inactive: [1] | [2] | [3]

Cc1ccc(S(=O)(=O)Nc2ccc3c(c2)C(=O)N([C@H](C)CO)C[C@@H](C)[C@H](CN(C)Cc2ccc(C(F)(F)F)cc2)OCCCC[C@@H](C)O3)cc1
inactive: [1] | [2] | [3] | [4] | [5] 6.08% [at 0.5 µM, hits give low values] | [6] | [7] | [8]

COc1ccc(S(=O)(=O)Nc2ccc3c(c2)C(=O)N([C@H](C)CO)C[C@H](C)[C@@H](CN(C)Cc2ccc(Cl)c(Cl)c2)OCCCC[C@@H](C)O3)cc1
inactive: [1] | [2] | [3] | [4] | [5] -37.4% [at 8 µM, hits give low values] | [6] | [7] | [8]

CN1CCN(c2ccc(S(=O)(=O)N3CCCCC3)cc2NC(=O)/C=C/c2ccc(Cl)c([N+](=O)[O-])c2)CC1
inactive: [1] | [2] | [3]

COc1ccc(CN(C)C[C@H]2OCCCC[C@H](C)Oc3ccc(NC(=O)Nc4ccc(C(F)(F)F)cc4)cc3C(=O)N([C@H](C)CO)C[C@@H]2C)cc1
inactive: [1] | [2] | [3] | [4] | [5] -28.6% [at 8 µM, hits give low values] | [6] | [7] | [8]

Cc1ccc(S(=O)(=O)Nc2ccc3c(c2)C(=O)N([C@@H](C)CO)C[C@@H](C)[C@@H](CN(C)S(=O)(=O)c2ccc(Cl)cc2)OCCCC[C@@H](C)O3)cc1
inactive: [1] | [2] | [3] | [4] | [5] -15% | [6] | [8]

CSc1ccc(COC(=O)c2cc([N+](=O)[O-])ccc2N2CCOCC2)cc1
inactive: [1] | [2] | [3]

O=C(Nc1cccc(Cl)c1)Nc1nnc(CSCCOc2ccc(Cl)cc2)s1
inactive: [1] | [2] | [3] | [4]

O=S(=O)(c1ccccc1)N1CCCCN2[C@H](CO)[C@H](c3ccc(-c4ccccc4F)cc3)[C@H]2C1
inactive: [1] | [2] | [3] | [4] | [5] -5.95% | [6] | [7]

Cc1ccc(S(=O)(=O)NCc2ccc(C(=O)N3CCN(c4ccc([N+](=O)[O-])cc4)CC3)cc2)cc1
inactive: [1] | [2] | [3]

Cc1ccccc1S(=O)(=O)N1CC[C@@H]2[C@H](CO)Nc3ccc(-c4cccc(F)c4)cc3[C@@H]21
inactive: [1] | [2] | [3] | [4] | [6]

C[C@H](CO)N1C[C@H](C)[C@@H](CN(C)CC2CCCCC2)Oc2c(NC(=O)CCCCCC(=O)Nc3ccccc3N)cccc2C1=O
inactive: [1] | [2] | [3] | [4] | [5] 16% [at 1 µM, hits give low values] | [6] | [7]

COc1ccc(S(=O)(=O)Nc2ccc3c(c2)C(=O)N([C@H](C)CO)C[C@@H](C)[C@H](CN(C)C(=O)Nc2ccc(C(F)(F)F)cc2)OCCCC[C@H](C)O3)cc1
inactive: [1] | [2] | [3] | [4] | [5] -37.1% | [6] | [8]

C[C@H](CO)N1C[C@H](C)[C@@H](CN(C)Cc2ccc(Cl)c(Cl)c2)Oc2ccc(NC(=O)Nc3ccc(F)cc3)cc2CC1=O
inactive: [1] | [2] | [3] | [4] | [5] -44% | [6]

C=C1C(=O)O[C@@H]2[C@H]1[C@@H](OC(=O)/C(C)=C/C)C/C(C)=C\C(=O)/C=C(\C)[C@@H]2O
inactive: [1] | [2] | [3]

C[C@@H]1CN([C@@H](C)CO)C(=O)c2cc(NC(=O)Nc3ccc(C(F)(F)F)cc3)ccc2O[C@@H](C)CCCCO[C@@H]1CN(C)CC1CCCCC1
inactive: [1] | [2] | [3] | [4] | [5] 15.9% | [6] | [7] | [8]
